Screening results (PubChem BioAssay)
KinaseGlo FLuc: Kinase-Glo luciferase inhibition (counter-screen); actives 0.28% (n = 200,000); Potency, µM (titrated, usually from 38.3 µM), for the others: at the highest dose activity change, negative = inhibition, usual class: inhibitors; Q27757; Kinase-Glo luciferase, ATP luminescence, 8 min; further: on the % scale 0 is the no-effect control and ±100 the full control effect; nearly all actives have a fitted effect of over 60% in size
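Substrate mix (final 50 mM imidazole pH 7.2, 50 mM KCl, 7 mM MgCl2, 10 uM ATP, 0.01% Tween 20, 0.05% BSA) plus pin-tool compound, then Kinase-Glo detection mix; 8 min ambient, luminescence read.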
Rab9 prom act: Rab9 promoter activation. Huh7 Rab9 promoter-luciferase reporter, luminescence, 24 h. Potency, µM (doses to about 9.22 µM), for inactives: at the top dose activation, negative = inhibition, actives largely listed as activators. actives 2.8% (n = 320,000). AID 485297; further: % of control where 0% means no effect; nearly all actives have a fitted effect of over 60% in size
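Quantitative HTS format; Huh7 Rab9-luciferase reporter cells (1500/well) receive compound 2 h post-plating, incubate 24 h at 37 °C, then get luciferase reagent for 10 min before luminescence reading.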
NPC1 prom act: activates the NPC1 promoter; Huh7 NPC1 promoter luciferase reporter, 24 h; Potency, µM (top dose mostly 9.22 µM), inactives show top-dose activation, most hits filed as activators; actives 2.4% (n = 320,000); further: % of control where 0% means no effect; nearly all actives have a fitted effect of over 60% in size
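Huh7 reporter cells (NPC1 promoter driving luciferase) are dosed with compound for 24 h at 37 °C, 5% CO2; luciferase detection reagent is then added and luminescence measured after 10 min at ambient temperature.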
ELG1 genotoxic: induces genotoxicity in HEK293T cells with luciferase-tagged ELG1; HEK293T ELG1-luciferase reporter, luminescence, 16 h; Potency, µM (highest dose often 46 µM), inactives show top-dose activity change, positive = activation, usual class: activators; actives 1.3% (n = 330,000); further: % of control where 0% means no effect; nearly all actives have a fitted effect of over 60% in size
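Screening used a luciferase reporter fused to human ELG1 in HEK293T cells. Luminescence was read on a CCD plate imager after 16 hr exposure and 30 min ONE-Glo incubation.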
SMN2 splice enh: increases expression of the SMN2 splice variant; actives 2.8% (n = 210,000); Potency, µM (doses to about 46.1 µM), for the others: top-dose activity change, positive = activation, actives largely listed as activators; HEK293 SMN2-luciferase splicing reporter, luminescence, 30-36 h; further: % of control where 0% means no effect; nearly all actives have a fitted effect of over 55% in size
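HEK293 cells carry an SMN2 minigene-luciferase reporter in which exon 7 inclusion puts luciferase in frame. Cells were seeded at 2000 cells/well, attached for 10-12 hours, then exposed to compounds for 30-36 hours at 37C before ONE-Glo luminescence.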
FLuc counter: firefly luciferase modulation, counter-screen for miR-21 project; AID 588342; P08659; actives 6.9% (n = 360,000); Potency, µM (series often up to 57.5 µM), for the others: at the highest dose activity change, negative = inhibition, hits mostly inhibitors; purified FLuc, Km substrates, luminescence inhibition;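 further: plate controls were vehicle for no effect and reference inhibitor for full effect; nearly all actives have a fitted effect of over 55% in size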
Target sequence (P08659 whole entry, looked up): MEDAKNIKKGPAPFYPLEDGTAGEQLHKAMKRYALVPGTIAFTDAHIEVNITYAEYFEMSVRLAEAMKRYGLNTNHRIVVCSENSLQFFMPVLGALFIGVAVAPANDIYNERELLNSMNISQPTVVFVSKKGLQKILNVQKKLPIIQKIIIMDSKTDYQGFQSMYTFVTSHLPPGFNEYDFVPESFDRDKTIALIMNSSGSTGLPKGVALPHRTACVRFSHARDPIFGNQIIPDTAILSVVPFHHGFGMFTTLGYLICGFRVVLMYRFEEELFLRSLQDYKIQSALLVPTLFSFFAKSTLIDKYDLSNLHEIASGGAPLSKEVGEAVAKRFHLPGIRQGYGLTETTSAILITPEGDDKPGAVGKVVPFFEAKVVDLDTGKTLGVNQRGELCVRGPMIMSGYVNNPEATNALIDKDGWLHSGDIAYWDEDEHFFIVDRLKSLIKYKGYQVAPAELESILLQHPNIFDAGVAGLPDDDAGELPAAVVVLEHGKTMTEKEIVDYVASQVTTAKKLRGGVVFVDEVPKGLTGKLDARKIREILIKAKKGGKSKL
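Biochemical qHTS of compounds, final roughly 60 µM downward over six points, against 10 nM purified firefly luciferase using Km concentrations of substrates (10 uM D-luciferin, 10 uM ATP) in Tris acetate pH 7.5 buffer; luminescence output.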
Starred values were filed as active, the others as inactive; [ ] = another dose, or the depositor's remark. Rows were chosen to be rich in hits. Some 7.3% of all compounds tested hit in one or more screens of this group. The call rests on the fitted dose curve; in most records, active means well fitted curve in the direction sought with a large enough effect; inconclusive means small, poorly fitted or top-dose-only effect, or another doubt; inactive means no such curve, though single readings can be large; an effect the other way counts as inactive or inconclusive. Potency means the concentration at half of the fitted maximal effect.

How did Cc1cc(C)c2c(c1)NC(=O)C2(O)CC(=O)c1cccs1 (stereo unspecified) do in these assays?
KinaseGlo FLuc: -1%; SMN2 splice enh: 2%; FLuc counter: 4%

How did Cc1ccc2[nH]c(C(=O)Nc3ccccc3)cc2c1 do in these assays?
FLuc counter: 2.1µM*

What do the screens show for `Oc1ccccc1/C=N/Nc1nc2ccccc2o1`?
Rab9 prom act: -17%; NPC1 prom act: -15%; ELG1 genotoxic: 9.2µM*; FLuc counter: 1.9µM*

What do the screens show for `O=C(c1ccc(OC2CCN(C(=O)C3CC3)CC2)cc1)N(CCO)Cc1ccccc1`?
Rab9 prom act: -4%; NPC1 prom act: 1%; ELG1 genotoxic: -4%; FLuc counter: 6%

How did CC(=O)Oc1ccc(C)cc1-n1nc2ccccc2n1 do in these assays?
KinaseGlo FLuc: inconclusive; Rab9 prom act: 4.5µM*; NPC1 prom act: 2.8µM*; ELG1 genotoxic: inconclusive; SMN2 splice enh: inconclusive; FLuc counter: 21µM*

What do the screens show for `Cc1cc2nc(C3CCN(C(=S)NCC(C)C)CC3)[nH]c2cc1C`?
KinaseGlo FLuc: -8%; Rab9 prom act: -1%; NPC1 prom act: 0%; ELG1 genotoxic: 3%; SMN2 splice enh: -3%; FLuc counter: 17µM*

Results for CC(=O)Nc1ccc(C)c([N+](=O)[O-])c1 ?
KinaseGlo FLuc: -1%; Rab9 prom act: -7%; NPC1 prom act: -6%; ELG1 genotoxic: 3%; FLuc counter: -2%

Results for COC(=O)c1ccc(C=O)cc1 ?
SMN2 splice enh: -14%

How did CCCC1(c2ccccc2)NC(=O)N(CC(=O)Nc2ccc(N3CCOCC3)cc2)C1=O (stereo unspecified) do in these assays?
ELG1 genotoxic: 1%

Results for COc1cccc(C(=O)Nc2cccc(C(=O)NC3=NN(c4c(Cl)cc(Cl)cc4Cl)C(=O)C3)c2)c1 ?
KinaseGlo FLuc: -2%; Rab9 prom act: 17%; NPC1 prom act: -2%; ELG1 genotoxic: 9%; SMN2 splice enh: 9%; FLuc counter: 9.5µM*

What do the screens show for `Cc1cc(C(=O)COc2cccc3cccnc23)c(C)n1C`?
KinaseGlo FLuc: -7%; Rab9 prom act: 26%; NPC1 prom act: inconclusive; ELG1 genotoxic: 1%; SMN2 splice enh: inconclusive; FLuc counter: 17µM*

What do the screens show for `O=C(COc1ccc2ccc(=O)oc2c1)Nc1cccnc1`?
Rab9 prom act: -5%; NPC1 prom act: 2%; ELG1 genotoxic: 1%[9.26 µM]; FLuc counter: -10%

Results for Fc1ccc(NCc2ccccc2-c2nnc(-c3ccccc3Cl)o2)cc1 ?
SMN2 splice enh: 6%; FLuc counter: 6µM*

How did CCn1cc([N+](=O)[O-])c(C(=O)Nc2ccc3c(c2)OCCO3)n1 do in these assays?
KinaseGlo FLuc: -14%; Rab9 prom act: inconclusive; NPC1 prom act: inconclusive; ELG1 genotoxic: inconclusive; SMN2 splice enh: inconclusive; FLuc counter: 19µM*

Results for Cc1ccc(NC(=O)c2sc3ccccc3c2Cl)cc1 ?
SMN2 splice enh: 8.9µM*; FLuc counter: 1.2µM*

What do the screens show for `O=C(N/N=C/c1cc(Cl)cc([N+](=O)[O-])c1O)c1cc(-c2ccccn2)nc2ccccc12`?
Rab9 prom act: -16%; NPC1 prom act: -5%; ELG1 genotoxic: 10%; FLuc counter: 21µM*

Results for CCOC(=O)C1CCN(C(=O)CCNC(=O)Cn2cnc3ccccc3c2=O)CC1 ?
Rab9 prom act: 1%; NPC1 prom act: 7%; ELG1 genotoxic: -8%; FLuc counter: 0%

How did CCOc1ccc(NC(=O)Nc2cccc(C)n2)cc1 do in these assays?
Rab9 prom act: 2.5µM*; NPC1 prom act: 3.5µM*; ELG1 genotoxic: 16%; SMN2 splice enh: 28%; FLuc counter: inconclusive

Results for c1ccc(-c2ccccc2-c2nc(-c3cccnc3)no2)cc1 ?
KinaseGlo FLuc: 2%; Rab9 prom act: -2%; NPC1 prom act: -5%; ELG1 genotoxic: -2%; SMN2 splice enh: -6%; FLuc counter: 1%[2.3 µM]

How did COc1cccc2cc(C(=O)c3ccccc3)oc12 do in these assays?
KinaseGlo FLuc: -24%; Rab9 prom act: 3.5µM*; NPC1 prom act: inconclusive; ELG1 genotoxic: inconclusive; SMN2 splice enh: inconclusive; FLuc counter: 9.5µM*

What do the screens show for `Cc1cc(C(=O)CSc2nncs2)c(C)n1-c1ccc2c(c1)OCO2`?
KinaseGlo FLuc: -1%; Rab9 prom act: 2.2µM*; NPC1 prom act: inconclusive; ELG1 genotoxic: 5%; SMN2 splice enh: -12%; FLuc counter: 19µM*

Results for c1ccc2c(-c3csc(-c4ccncc4)n3)c[nH]c2c1 ?
KinaseGlo FLuc: 0%; Rab9 prom act: inconclusive; NPC1 prom act: 1%; ELG1 genotoxic: inconclusive; SMN2 splice enh: 13µM*; FLuc counter: 7.6µM*

How did COc1cc(/C=C(/C(=O)c2cccs2)c2nc3ccccc3[nH]2)ccc1O do in these assays?
KinaseGlo FLuc: inconclusive; Rab9 prom act: 13%; NPC1 prom act: 1%; ELG1 genotoxic: -5%; SMN2 splice enh: -27%; FLuc counter: 6.7µM*

What do the screens show for `Cc1nc(NC(=S)NC(=O)c2ccccc2)sc1C(=O)N(C)C`?
KinaseGlo FLuc: -3%; Rab9 prom act: 25%; NPC1 prom act: 24%; ELG1 genotoxic: 6%; SMN2 splice enh: 2%; FLuc counter: inconclusive

What do the screens show for `Cc1cccc(-c2cc3nc(C)cc(N4CC(C)CC(C)C4)n3n2)c1` (stereo unspecified)?
KinaseGlo FLuc: 0%; Rab9 prom act: -5%; NPC1 prom act: 2%; ELG1 genotoxic: -6%; SMN2 splice enh: -4%; FLuc counter: -7%

How did CN(C)C(CNC(=O)c1oc2ccccc2c1CSc1ncn[nH]1)c1ccco1 (stereo unspecified) do in these assays?
Rab9 prom act: -2%; NPC1 prom act: -10%; ELG1 genotoxic: 1%; FLuc counter: 6%

Results for COc1ccccc1CC(=O)Nc1nc(-c2ccc(F)c(F)c2)cs1 ?
Rab9 prom act: 12%; NPC1 prom act: 5%; ELG1 genotoxic: -14%; FLuc counter: 15µM*

How did COc1ccc(C(=O)Nc2cccc(NC(=O)c3cccs3)c2)cc1 do in these assays?
Rab9 prom act: 19%; NPC1 prom act: 18%; ELG1 genotoxic: 0%; FLuc counter: 9.5µM*
